Our source for the PBM binding z-score values is the supplement of paper PMC6555819.

The experiment has as its system LXRb:RXRa (NR concentration 270 nM, RXRa partner concentration 90 nM). Briefly: PBM binding z-score (relative to random genomic background probes); higher = stronger binding; sequences stand for … in GC…GCGATTGACAGCGTAGAATGAAGG
In short, it runs like this:
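Scanned fluorescence from custom Agilent 4×180K protein-binding microarrays was regression-normalized. Binding z-scores use random background probes as reference. Ligand-free nuclear receptor dimers were incubated on the arrays for 1 h and detected with antibodies against each partner (one per run).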
The sequence ATGTCTAGGTAAAGTTCAGTGAAAGATCGATAGA yielded a PBM binding z-score of 1.15.
As to TATTGTAGATCAACAGGAGGTTAAGAAAGATCGA, the PBM binding z-score came out at 1.03.
With ATCGAGAGGTCGAGGTGAGTATAGAGAAAGGGAA the figure was 1.78; with TCTTGTAGATTAACAGGAGGTTAAGAAAGATCGA, 0.95.
As to CAAACTTGGTCACCGGAAGGTCAAAGTCCGCATG, the PBM binding z-score came to 3.39.
To TAGCCTAGGTCATGCGGGCCAGTATCGTGTCGGC belongs 1.41; to TCATATAGGTAAATGTGAAAGTCGAACGATATGA, 0.343.
With TAGCCAAGGTCATGGGCCAGTATACCACGCGAAC, the PBM binding z-score amounted to 4.45.
To ATTTCTAGGTAAAGTTCAGTGAAAGATCGATAGA belongs 1.4; to ACTAGGAGGCCAAGGGTCACTCAAGATTAGTCCG, 2.83.
With CCGACTGGGGCATAAGGATACCATAAGCCAGCCC the figure was -0.813; with TCGACTAGGTTACCAATGGGGCATTCAGCTTTCT, 1.49; with TCTTGTAGATCGGCAGGTTAAGAAAGCTGGCCAA, 0.25.
CAAACTAGGTCACGAAAGATCAAAGTCGAATGAC: the PBM binding z-score was found to be 3.03.
For the sequence TCTTGTAGATCAGCAGGTTAAGGAAGCTGGCCAA, the PBM binding z-score stood at 0.224.
With GCGACTGGGGCATCAGCAGGTTACCAAAACTTAA the figure was 0.621; with CCTCGGAGGACAGAAGGTCAGAGCCGTCCGCTTT, 1.2; with ATTGAAAGGTCGACGAGGTGAGTATACACCGTTT, 2.94.
With CCTATTGGGCCAAAGGTCATTGATTCCAATGCTC the figure was 4.72; with AATACAGGGTCACTAGGCGAGAGTAGGTACGAAT, 3.94; with ACTAGTTGGTGAGCTGAGGTCACACACAATTCGG, 2.85.
Sequence TCATATAGGTAAAGGTGAAAGGCGAACGATATGA had a PBM binding z-score of 1.17.
In turn, TCTGCTAGGTCAGTTGGTCCGCTAACGAGCTGCC showed a PBM binding z-score of 0.186.
To CGAACTCGGTCAAGGACAGTGAATCTCCGCACGC belongs -0.232; to CCTCGCAGGCCAATCTGGGTCACTCAAGGCTTGA, 0.914.
With TCATAGAGGTAAAGGTGAAAGTCGAACGATATGA the figure was 1.3; with CCTAGTGGGCCATCAGGTCATTGATATCAACGTT, 1.63.
Take ATCGAAAGGTGGAAGGTGAGTATACCCACCCGAA: the PBM binding z-score stood at 0.022.
With AGAATGAGGTTATACGTAGATCAGGGGAGAAAGT the figure was 1.96; with TCTATTAGTTGATTAGGGCAACCGCAACAGCGGA, 0.329; with ACTTACGGGTTAACGAGGTTATAGCACGCGTATA, 2.31.
To CGAACTGGGTCAGAACAGGACAGTGAAGGATGAT belongs 0.0427; to TCATATAGGCAAACAGGTGAAAGTCCGTAAGTTA, 0.614.
With GCACCAAGGTGAATAGGTCGTTGATGAGTAGGCG the figure was 0.429; with AGAATGAGGTTATTAAGATCAGGGTATTGCGGTC, 1.09; with GCTTGTAGATCAAGGGTAAGAAAGACTAAGCTAA, -0.394.
In the case of ACAGACAGGTGAGTGAAGGTAACTTAGCTGGACG, the PBM binding z-score was -0.508.
With GCATATAGGTAATACAAGGTGAGAGTCCGATTGT the figure was 0.0719.
With TCTCGGAGGACACGAAGGGCAGAGCTTTCCAGAG the figure was -0.711.
To CCTGCTAGGTCGTGGTCAGCTAATCTACAGTATG belongs 0.0814.
